SW480 rereplic – induces DNA re-replication in SW480 colon adenocarcinoma cells; SW480 DNA re-replication, Hoechst DNA content imaging, 48 h; actives 1.8% (n = 340,000); Potency, µM (top dose mostly 46.1 µM), for inactives: top-dose re-replication activation, most hits filed as activators; AID 624297; also: % of control where 0% means no effect; nearly all actives have a fitted effect of over 55% in size
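Compounds, transferred as 23 nL by pin tool, were incubated with cells for 48 hr; DNA content per nucleus was then quantified by Hoechst staining and fluorescence plate imaging.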
KB-3-1 tox – kills parental KB-3-1 adenocarcinoma cells; Potency, µM (series often up to 46.1 µM), actives largely listed as cytotoxic; actives 1.4% (n = 400,000); KB-3-1 viability, CellTiter-Glo ATP luminescence, 72 h; also: % is scaled to controls: 0 for no effect and ±100 for the full control effect; nearly all actives have a fitted effect of over 60% in size
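Luminescent ATP read-out (CellTiter-Glo) measures survival of drug-naive KB-3-1 cells after 72 h compound exposure at 37 °C. Titration series was screened from lowest to highest concentration, with DMSO vehicle plates as background controls.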
MCF10A rerep – induces DNA re-replication in MCF 10a normal breast cells. actives 2.9% (n = 350,000). MCF 10A DNA re-replication, Hoechst nuclear intensity, 48 h. Potency, µM (highest dose often 46.1 µM), without a hit: at the top dose activity, positive = re-replication, most hits filed as activators; also: % of control where 0% means no effect; nearly all actives have a fitted effect of over 50% in size
TSG101-PTAP inh – blocks PTAP/TSG101 interaction to inhibit HIV-1 budding. Q99816. Fluorescence polarization, FITC-PTAP peptide / Tsg101 binding. Potency, µM (top dose mostly 115 µM), for inactives: at the highest dose activity change, negative = inhibition, actives largely listed as inhibitors. 340,000 tested, under 10 active. AID 493005; active = well fitted inhibition curve with a large enough effect in the main read-out, with a control signal flat, not every such curve was filed as active; inconclusive = small, poorly fitted or top-dose-only effect, or effect the other way, or a change in a side signal; inactive = no such curve, though single readings can be large or run the other way; also: % of control where 0% means no effect
Target sequence (Q99816 whole entry, looked up): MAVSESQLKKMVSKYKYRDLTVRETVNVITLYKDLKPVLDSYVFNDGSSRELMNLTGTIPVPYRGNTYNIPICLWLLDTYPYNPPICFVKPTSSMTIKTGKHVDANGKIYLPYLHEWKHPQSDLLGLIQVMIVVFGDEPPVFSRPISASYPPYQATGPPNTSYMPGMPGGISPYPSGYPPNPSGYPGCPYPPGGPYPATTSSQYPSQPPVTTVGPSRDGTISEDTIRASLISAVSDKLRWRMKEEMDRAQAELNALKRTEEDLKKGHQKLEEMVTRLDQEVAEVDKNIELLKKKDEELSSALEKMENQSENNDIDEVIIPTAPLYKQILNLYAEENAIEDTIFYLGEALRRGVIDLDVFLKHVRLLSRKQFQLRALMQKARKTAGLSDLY
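Compounds were pin-transferred onto Tsg101 binding domain (10 uM final) in HEPES pH 7.5 buffer, then FITC-PTAP peptide was added at 50 nM final. After 20 min at RT, polarization reported peptide displacement across a qHTS concentration series.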
KB-V1 MDR tox – kills drug-selected multidrug resistant KB-V1 cells | AID 1347076 | actives 3.4% (n = 400,000) | KB-V1 MDR cells viability, CellTiter-Glo, 72 h | Potency, µM (highest dose often 46.1 µM), hits mostly cytotoxic; also: % is scaled to controls: 0 for no effect and ±100 for the full control effect; nearly all actives have a fitted effect of over 60% in size
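Luminescent ATP read-out (CellTiter-Glo, 10 min) measures survival of drug-selected KB-V1 MDR cells after 72 h, 37 degrees C compound exposure. Medium: phenol-red-free DMEM, 10% FBS. Values from fitted concentration-response curves.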
RGS4 inhibitor – inhibitors of human regulator of G protein signaling 4 | P49798 | Transcreener GDP fluorescence polarization, RGS4-accelerated GTP hydrolysis | Potency, µM (doses to about 114 µM), for inactives: at the top dose activity change, negative = inhibition, most hits filed as inhibitors | actives 0.039% (n = 390,000); also: % is scaled to controls: 0 for no effect and ±100 for the full control effect; nearly all actives have a fitted effect of over 75% in size
Target sequence (P49798 whole entry, looked up): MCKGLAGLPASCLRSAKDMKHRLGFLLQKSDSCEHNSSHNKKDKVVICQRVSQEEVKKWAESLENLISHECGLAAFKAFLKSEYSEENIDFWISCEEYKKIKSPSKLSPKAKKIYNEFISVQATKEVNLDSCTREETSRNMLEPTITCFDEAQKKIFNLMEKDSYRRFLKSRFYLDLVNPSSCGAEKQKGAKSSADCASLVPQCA
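MLSMR compounds (23 nl, pin-transferred) preincubated 10 min at room temperature with a 500nM (2x) first reagent, then RGS4 at 900nM (2x) plus Transcreener GDP mix added; fluorescence polarization (620/688 nm) read before and after 90 min at 30 °C.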
* marks the source's active call; other numbers are inactive results; i = inactive; ? = inconclusive; . = not tested or not shown; ! = not confirmed by another sample; [ ] = dose if it differs, or a comment. Compounds with a hit are over-represented: about 6.6% of the library has one in this group of screens. Unless noted, calls follow the shape of the dose curve; as a rule, active = well fitted curve in the direction sought with a large enough effect; inconclusive = small, poorly fitted or top-dose-only effect, or another doubt; inactive = no such curve, though single readings can be large; an effect the other way counts as inactive or inconclusive. Potency is read from the fitted curve at half-maximal effect.

SMILES	SW480 rereplic	KB-3-1 tox	MCF10A rerep	TSG101-PTAP inh	KB-V1 MDR tox	RGS4 inhibitor
C#CCN(Cc1ccccc1)S(=O)(=O)C=C	?	?	26µM*	1%	i	-2%
CN(C)c1cccc(F)c1C(=O)NC(=O)Nc1ccc(Cl)cc1	?	3.7µM*	10µM*	-2%	1.8µM*	-5%
COc1cc(CNc2ccc(C)c(C)c2)cc(OC)c1OC	8.2µM*	i	16µM*	-2%	?	16%
Cc1ccc(NC(=O)c2cc(S(=O)(=O)NCCC3=CCCCC3)ccc2F)cc1F	?	10µM*!	?	?	10µM*!	28%
COc1ccc(NC(=O)CCCn2nc(C)c3sc4ccccc4c3c2=O)cc1	.	i	.	.	i	-16%
COCCCNc1oc(/C=C/c2ccccc2)nc1C#N	7.9µM*	i	16µM*	-7%	i	-8%
O=C(NCc1ccccn1)c1cc(-c2ccccc2)nc2ccccc12	?	i	4%	3%	i	2%
Cc1ccccc1NC(=O)/C=C/c1cccs1	-13%	i	-3%	0%	?	-25%
O=C(CSc1nc2cc(C(=O)NC3CCCC3)ccc2c(=O)n1CC1CCCO1)c1cccc(Cl)c1 (centres undefined)	.	i	.	.	i	-39%
CCCCn1nc(NC(=O)COC)c2cc3ccc(C)cc3nc21	34%	i	-4%	1%	?	-1%
COc1ccc2nc(Nc3nc(CSc4nnnn4-c4ccccc4)cc(=O)[nH]3)nc(C)c2c1	-3%	?	-1%	0%	16µM*	8%
O=C1C=C(c2ccc3[nH]ccc3c2)C[C@@H](c2ccc(Cl)cc2)C1	23%	i	10µM*	-1%	i	-27%
COc1ccc(Cl)cc1N1C(=O)/C(=C\c2sccc2C)N=C1SCC(=O)NC1CC1	10%	i	-3%	1%	21µM*	-1%
Cc1ccc(N2CCN(CC(O)COc3ccccc3)CC2)cc1 (centres undefined)	-2%	i	9%	-4%	?	-2%
CCn1cc(C(=O)NCCc2ccc(Cl)cc2)c(=O)c2cc(S(=O)(=O)N3CCOCC3)ccc21	.	?	.	.	i	6%
CCCn1c(CC)nc([N+](=O)[O-])c1S(=O)(=O)c1ccccc1	?	?	3.7µM*	-7%	i	7%
COc1cccc(Cn2c(C(C)n3c(-c4cnccn4)nc4ccccc43)nc3ccccc32)c1 (centres undefined)	.	?	.	.	16µM*	.
O=S(=O)(c1ccccc1)n1ccc2ccccc21	6%	i	?	1%	i	-26%
COc1ccccc1NC(=O)/C(=C/c1cccc([N+](=O)[O-])c1)c1ccccc1	12%	i	?	-1%	5.8µM*	-9%
COc1cc(/C=N/Nc2nc(=O)[nH]nc2C)ccc1O	15µM*	i	?	2%	i	-5%[11.4 µM]
CCc1cccc(C)c1NC(=O)COC(=O)c1c2c(nc3ccccc13)/C(=C\c1cccs1)CCC2	18µM*	i	10µM*	1%	15µM*	-28%
CCCCOc1ccc(Cn2c(=O)oc3ccc(C)cc32)cc1	.	i	.	.	i	-5%
CC(=O)N1c2ccc(S(=O)(=O)N3CCN(c4cc(Cl)ccc4C)CC3)cc2CC1C (centres undefined)	.	i	.	.	i	-6%
COc1ccccc1Nc1nc(-c2sc(NC(=O)C(C)(C)C)nc2C)cs1	17%[9.22 µM]	8.2µM*	5%	-3%	i	-5%
COc1ccc(N2CCN(C(=O)CN3CCN(c4nc(-c5ccc(F)cc5)cs4)CC3)CC2)cc1	?	23µM*	?	-1%	?	-28%
SMILES	SW480 rereplic	KB-3-1 tox	MCF10A rerep	TSG101-PTAP inh	KB-V1 MDR tox	RGS4 inhibitor
CC(C)c1ccc(NC(=O)CCn2c(=O)c3cccn3c3ccccc32)cc1	.	.	.	.	.	0%
O=C(NCc1ccc2c(c1)OCO2)c1ccc(C2SCC(=O)N2Cc2ccco2)cc1 (centres undefined)	-2%	i	11%	-3%	21µM*	-49%
Fc1ccc(-c2noc3ncnc(NC4CCCCC4)c23)cc1	.	i	.	.	i	6%
COc1cc2c(NC3CCN(C)CC3)nc(N3CCCN(C)CC3)nc2cc1OCCCCCN(C)C	.	?	.	.	i	.
CCOC(=O)Nc1ccc(C(=O)/C=C/c2ccccc2)cc1	?	i	?	7%	i	-14%
O=C(CCn1c(=O)sc2ccccc21)Nc1nccs1	-10%	i	6%	-1%	i	39%
Cc1cccc(NC(=O)CCS(=O)(=O)c2cc(Br)cc3c2N(C(=O)C2CC2)CC3)c1	.	i	.	.	i	-22%
COC(=O)Nc1ccc(SCC(=O)c2cccc([N+](=O)[O-])c2)cc1	?	i	23µM*	-4%	i	-47%
CCc1ccc(S(=O)(=O)/N=C2\C=C(NS(=O)(=O)c3ccccc3)C(=O)c3ccccc32)cc1	12%	i	12%	-9%	i	-7%
COCCn1c(=O)[nH]c2cc(C(=O)N3CCN(c4ccc(Cl)cc4)CC3)ccc2c1=O	-5%	15µM*!	?	-4%	?	13%
CCOC(=O)CNC(=O)c1cc2c(=O)oc3ccccc3c2s1	.	i	.	.	i	0%
Cn1nnnc1Sc1ncnc2scc(-c3ccc([N+](=O)[O-])cc3)c12	21%	?	2.6µM*	0%	i	-18%
O=c1/c(=C/c2ccc(O)c([N+](=O)[O-])c2)sc2nc3ccccc3n12	-18%	i	10%	-5%	i	-2%
O=C(Nc1ccccc1)/C(=C\c1ccc2c(c1)OCO2)NC(=O)c1ccco1	?	i	9.2µM*	-6%	i	-17%
CCc1ccccc1NC(=O)CSC1=C(C#N)C(c2ccc(O)c(OC)c2)C2=C(CCCC2=O)N1 (centres undefined)	?	?	16µM*	-7%	i	-32%[11.4 µM]
COC(=O)C1NN=C(C(=O)c2ccccc2)C1c1ccccc1 (centres undefined)	-151%	i	-70%	-1%	15µM*	-15%
O=C(c1ccc2c(=O)n(-c3ccccc3)c(=O)[nH]c2c1)N1CCN(Cc2cccs2)CC1	.	i	.	.	i	16%
O=C(COc1ccccc1C(=O)Nc1ccccc1)Nc1ccccc1-c1ccccc1	.	?	.	.	i	.
O=C(COc1ccc2ccccc2c1)Nc1ccc(O)c(-c2nc3ccccc3o2)c1	.	i	.	.	?	.
O=C(NCCSCc1ccc(Cl)cc1)C1CCN(S(=O)(=O)Cc2ccccc2)CC1	.	i	.	.	i	8%
